In assay [1] the target is Aldehyde dehydrogenase, mitochondrial (Homo sapiens) (UniProt P05091). The assay is described as follows: qHTS for Inhibitors of the Aldehyde Dehydrogenase Family (ALDH2) Primary screen (AID 2061308). Further: nearly all actives have a fitted effect of over 55% in size.
The target in assay [2] is Retinaldehyde dehydrogenase 3 (Homo sapiens) (UniProt P47895). The assay is described as follows: qHTS for Inhibitors of the Aldehyde Dehydrogenase Family (ALDH1A3) Primary screen (AID 2061315).

Results filed as inconclusive are left out. Entries that show only a call come without a potency. The source made the active and inactive calls. The call rests on the fitted dose curve; in most records, active means well fitted curve in the direction sought with a large enough effect; inconclusive means small, poorly fitted or top-dose-only effect, or another doubt; inactive means no such curve, though single readings can be large; an effect the other way counts as inactive or inconclusive.

With `COC(=O)c1ccccc1S(=O)(=O)Nc1cc(=O)c2ccccc2[nH]1`, the Potency entry in assay [1] and in assay [2] was “inactive” throughout.
On to `CN1C(=O)NC(c2ccccc2Cl)C2=C1CCCC2=O` (stereo unspecified), for which the Potency entry in assay [1] and in assay [2] was “inactive” throughout.
For `O=S(=O)(Nc1cnc2ccccc2c1)c1ccc(NCc2ccc(Br)cc2O)cc1`, the Potency result in assay [1] and in assay [2] was “inactive” throughout.
Turning to `CCOc1ccc(-c2csc(N3CCC(C(N)=O)CC3)n2)cc1`, the Potency result in assay [1] and in assay [2] was “inactive” each time.
Take `COc1cccc(CNc2ccc(S(=O)(=O)Nc3ncccn3)cc2)c1O`: the Potency result in assay [1] and in assay [2] was “inactive” in each case.
In the case of `CN(CC1CCCO1)c1ncnc2ccc(-c3ccc4c(c3)OCO4)cc12` (stereo unspecified), the Potency entry in assay [1] and in assay [2] was “inactive” in each case.
Take `Cc1cccc(-n2cnc3cc(C(=O)N4CCCC4)ccc32)c1`: the Potency entry in assay [1] and in assay [2] was “inactive” in each case.
As to `Cc1ccc(-c2cc(C(=O)N(C)c3ccccc3)c3ccccc3n2)cc1C`, the Potency result in assay [1] and in assay [2] was “inactive” throughout.
As for `Cc1cc(C)nc(NC(=S)N2CCN(c3ncnc4ccccc34)CC2)c1`, the Potency entry in assay [1] and in assay [2] was “inactive” each time.
As to `Cc1cc2c(s1)c1cnn(Cc3ccc(C#N)cc3)c(=O)c1n2C`, the Potency result in assay [1] and in assay [2] was “inactive” throughout.
Consider `COc1ccnc(NC(=S)N2CCN(c3cc(C(F)(F)F)cc(C(F)(F)F)c3)CC2)c1`, for which the Potency result in assay [1] and in assay [2] was “inactive” throughout.
Consider `C[C@@H]1[C@H](O)[C@@H]2OC(=O)C3=C2[C@H](CCC3)[C@@]12C[C@@H](c1ccoc1)OC2=O`, for which the Potency result in assay [1] and in assay [2] was “inactive” each time.
As for `Cc1cc(C)nc(NC(=S)N2CCN(c3ccc(C(F)(F)F)cc3[N+](=O)[O-])CC2)c1`, the Potency result in assay [1] and in assay [2] was “inactive” throughout.
Consider `Cc1cccc(-c2csc(N3CCC(C(N)=O)CC3)n2)c1`, for which the Potency entry in assay [1] and in assay [2] was “inactive” each time.
For `CC(=O)c1ccc(-c2csc3ncnc(Sc4nnnn4C)c23)cc1`, the Potency entry in assay [1] and in assay [2] was “inactive” in each case.
In the case of `FC(F)(F)c1ccccc1-c1nc(NCc2ccc(-c3ccc4ccccc4c3)cc2)c2ccccc2n1`, the Potency result in assay [1] and in assay [2] was “inactive” in each case.
As for `N[C@H](C(=O)Nc1ccc(Cl)cc1C(=O)c1ccc[nH]1)c1ccccc1`, the Potency result in assay [1] and in assay [2] was “inactive” throughout.
As to `Cc1cc2c(s1)c1cnn(Cc3ccc4ccccc4c3)c(=O)c1n2C`, the Potency result in assay [1] and in assay [2] was “inactive” each time.
Turning to `O=c1c2ccc(C(F)(F)F)cc2nc2sc(Nc3ccc4c(c3)CCC4)nn12`, the Potency entry in assay [1] and in assay [2] was “inactive” each time.
For `O=C1CCCC2=C1C(c1[nH]ncc1Cl)NC(=NCc1cccs1)N2` (stereo unspecified), the Potency entry in assay [1] and in assay [2] was “inactive” throughout.
As to `O=S(=O)(c1cccc2ccccc12)n1ccc2ccc(N3CCN4CCCC4C3)cc21` (stereo unspecified), the Potency entry in assay [1] and in assay [2] was “inactive” in each case.
For `CC(C)c1nc2c(cnn2C)c(=O)n1N`, the Potency entry in assay [1] and in assay [2] was “inactive” in each case.
For the compound `Cc1noc(C)c1C(=O)N1CCC2(CCCN(C(c3ccccc3)c3ccccc3)C2)CC1`, the Potency result in assay [1] and in assay [2] was “inactive” throughout.
`O=C1CCCC2=C1C(c1[nH]ncc1Cl)NC(=NCc1cccnc1)N2` (stereo unspecified): the Potency result in assay [1] and in assay [2] was “inactive” throughout.
Consider `N#Cc1c(-c2ccccc2C(F)(F)F)nc2ccccc2c1NCc1ccc(-c2cccnc2)cc1`, for which the Potency result in assay [1] and in assay [2] was “inactive” each time.
Turning to `C[C@@H]1CC[C@]2(C(=O)O)CC[C@]3(C(=O)O)C(=CCC4[C@@]5(C)CC[C@H](O[C@@H]6O[C@@H](C)[C@H](O[C@@H]7O[C@H](CO)[C@@H](O)[C@H](O)[C@H]7O)[C@@H](O)[C@H]6O)C(C)(C)C5CC[C@]43C)C2[C@H]1C` (stereo partly specified), the Potency result in assay [1] and in assay [2] was “inactive” each time.
Regarding `O=C(Nc1ccc(Oc2ccccc2)cc1)Nc1nnc(-c2ccncc2)s1`, the Potency entry in assay [1] and in assay [2] was “inactive” throughout.
For `NC(=O)C1CCN(c2nc(-c3cccc(Br)c3)cs2)CC1`, the Potency result in assay [1] and in assay [2] was “inactive” each time.
As to `Cn1nnnc1Sc1ncnc2scc(-c3cccc4c3sc3ccccc34)c12`, the Potency entry in assay [1] and in assay [2] was “inactive” in each case.
In the case of `CCN(CC)CCCC(C)n1c(-c2ccccc2)nc2c(N3CCOCC3)nc(C)nc21` (stereo unspecified), the Potency result in assay [1] and in assay [2] was “inactive” each time.
Take `COCCNc1nc(C)nc2c1nc(-c1ccccc1)n2CCN1CCCCC1`: the Potency result in assay [1] and in assay [2] was “inactive” throughout.
`N#Cc1cc(NC(=O)Nc2nnc(-c3ccncc3)s2)ccc1-c1ccc[nH]1`: the Potency result in assay [1] and in assay [2] was “inactive” in each case.
For the compound `Cc1nc(NCc2ccccc2)c2nc(-c3ccccc3)n(CCCN3CCCCC3C)c2n1` (stereo unspecified), the Potency result in assay [1] and in assay [2] was “inactive” throughout.
For `Cc1cc2c(s1)c1cnn(Cc3ccc(Br)cc3F)c(=O)c1n2C`, the Potency entry in assay [1] and in assay [2] was “inactive” in each case.
In the case of `N#Cc1ccc(C[C@H](C(=O)O)N2C(=O)c3ccc(C(=O)O)cc3C2=O)cc1`, the Potency entry in assay [1] and in assay [2] was “inactive” each time.
Regarding `O=C(NCc1ccc(Cl)c(Cl)c1)Nc1nnc(-c2ccncc2)s1`, the Potency entry in assay [1] and in assay [2] was “inactive” in each case.
`CC(C)C1=CC2=CCC3[C@](C)(CCC[C@@]3(C)C(=O)O)C2CC1O` (stereo partly specified): the Potency result in assay [1] and in assay [2] was “inactive” throughout.
As for `O=C(Nc1nnc(-c2ccncc2)s1)Nc1cccc2ccccc12`, the Potency entry in assay [1] and in assay [2] was “inactive” throughout.
Take `NC(=O)c1ccc(-c2noc(-c3ccccc3F)n2)cc1`: the Potency entry in assay [1] and in assay [2] was “inactive” each time.
As to `COc1ccc(CNc2nc(-c3ccccc3C(F)(F)F)nc3ccccc23)cc1`, the Potency entry in assay [1] and in assay [2] was “inactive” each time.
Turning to `Cc1cc(NS(=O)(=O)c2ccc3c(c2)CCC(=O)N3)ccc1F`, the Potency entry in assay [1] and in assay [2] was “inactive” each time.
In the case of `Cc1noc(C)c1-c1ccc2ncnc(NCC3CCCCN3C)c2c1` (stereo unspecified), the Potency entry in assay [1] and in assay [2] was “inactive” each time.
Take `Cc1c(C(=O)NCC2CCCO2)[nH]c2c1C(=O)CCC2` (stereo unspecified): the Potency result in assay [1] and in assay [2] was “inactive” in each case.

The values are drawn from PubChem BioAssay (NCATS).
